Assay results: PubChem BioAssay (EPA / NIEHS)
Calls of active or inactive are those of the source. How the source made its calls: active means hit-call score of the fitted dose curve at least 0.9, where 1 is the maximum; inactive means score below 0.9.

Assays:
[1] = ATG_CMV_CIS: Attagene CIS-FACTORIAL HepG2 Assay for human CMV (Internal Marker) (AID 2282928); settings: HepG2 CMV promoter reporter, transcription factor profiling; actives raise or lower the signal;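 further: endpoint acts as a background internal control marker rather than a target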
Procedure, shortened: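 Fluorescence intensity of RT-PCR-derived reporter fragments, resolved by capillary electrophoresis, gives the signal. HepG2 liver cells bearing transfected cis-element reporters were treated 24 h; activity in either direction was fit relative to DMSO-treated controls.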

[2] = ATG_DR4_LXR_CIS: Attagene CIS-FACTORIAL HepG2 Assay for human Liver X Receptor (LXR), DR4 submotif (AID 2282929); settings: HepG2 Attagene DR4 cis-reporter, mRNA transcription; actives raise or lower the signal
Procedure, shortened: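 Total RNA from 24 h-treated, MRTU-transfected HepG2 cells underwent reverse transcription, PCR, fluorescent primer extension and restriction digestion before capillary electrophoresis. Both increases and decreases in reporter signal were fitted against DMSO.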

[3] = ATG_AP_1_CIS: Attagene CIS-FACTORIAL HepG2 Assay for human Activator Protein 1 (AP-1) (AID 2282931); settings: HepG2 Attagene cis-factorial AP-1 reporter mRNA; actives raise or lower the signal
Procedure, shortened: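 HepG2, transient cis-reporter transfection; 24 h; readout RT-PCR/CE fluorescence; DMSO baseline, gain and loss fitted.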

[4] = biological target: Transcription factor E2F1 (Homo sapiens) (UniProt Q01094); experiment: ATG_E2F_CIS: Attagene CIS-FACTORIAL HepG2 Assay for human E2F Transcription Factor 1 (AID 2282935); settings: HepG2 Attagene cis-reporter, E2F reporter RNA transcripts; actives raise or lower the signal
Sequence of Transcription factor E2F1 (Homo sapiens) (Q01094 whole entry, looked up): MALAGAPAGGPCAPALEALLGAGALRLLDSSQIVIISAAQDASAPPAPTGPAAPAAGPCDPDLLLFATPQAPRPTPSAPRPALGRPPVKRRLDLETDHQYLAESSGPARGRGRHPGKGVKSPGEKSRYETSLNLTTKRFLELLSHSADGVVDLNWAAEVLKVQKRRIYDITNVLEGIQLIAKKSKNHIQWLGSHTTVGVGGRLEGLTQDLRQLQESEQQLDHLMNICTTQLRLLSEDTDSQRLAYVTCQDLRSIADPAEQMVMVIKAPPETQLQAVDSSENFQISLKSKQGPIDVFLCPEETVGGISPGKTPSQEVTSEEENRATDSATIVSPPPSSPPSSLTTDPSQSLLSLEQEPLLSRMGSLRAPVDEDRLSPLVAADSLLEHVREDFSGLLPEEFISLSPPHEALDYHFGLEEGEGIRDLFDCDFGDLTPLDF
Procedure, shortened: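 Fluorescent RT-PCR products, digested with HpaI for 2 h at 37 C, are separated by capillary electrophoresis. Source RNA comes from transfected HepG2 cultures treated for 24 h.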

[5] = ATG_E_Box_CIS: Attagene CIS-FACTORIAL HepG2 Assay for human Enhancer Box (E-box) (AID 2282936); settings: HepG2 E-box cis-reporter transcription, actives raise or lower the signal
Procedure, shortened: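 Fluorescent reporter fragments separated by capillary electrophoresis gave the signal; mRNA came from HepG2 cells transfected with cis-element reporters and treated 24 h. Curves fitted bidirectionally relative to DMSO controls.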

[6] = ATG_M_19_CIS: Attagene CIS-FACTORIAL HepG2 Assay for M19 Transcription Factor (Internal Marker) (AID 2282939); settings: HepG2 Attagene CIS-FACTORIAL M19 internal marker reporter; actives raise or lower the signal
Procedure, shortened: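 HepG2 cells transiently transfected with cis-regulated multiplexed reporter units, dosed 24 h. Reporter mRNA quantified by RT-PCR and capillary electrophoresis; internal background marker fitted bidirectionally versus DMSO.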

[7] = ATG_FoxO_CIS: Attagene CIS-FACTORIAL HepG2 Assay for human Forkhead box O (FoxO) (AID 2282943); settings: HepG2 Attagene cis-reporter, FoxO element, mRNA; actives raise or lower the signal
Procedure, shortened: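 Human hepatoma HepG2 cells carry transiently introduced reporter transcription units controlled by cis promoter elements. Chemical treatment lasted 24 h, and mRNA signal was compared with DMSO.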

[8] = ATG_GATA_CIS: Attagene CIS-FACTORIAL HepG2 Assay for human GATA Binding Protein (AID 2282944); settings: HepG2 GATA cis-element reporter, Attagene multiplex mRNA; actives raise or lower the signal
Procedure, shortened: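 HepG2 cells transiently transfected with multiplexed cis-element reporter units measure endogenous GATA activity; after 24 h compound exposure, reporter mRNA quantified by RT-PCR and capillary electrophoresis. Changes fitted in both directions vs DMSO.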

[9] = ATG_GLI_CIS: Attagene CIS-FACTORIAL HepG2 Assay for human Zinc Finger Protein GLI1 (AID 2282945); settings: HepG2, Attagene cis-factorial reporter mRNA, GLI element; actives raise or lower the signal
Procedure, shortened: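 Bidirectional curve fits relative to DMSO, using reporter mRNA levels from RT-PCR plus capillary electrophoresis. Cells were HepG2 transiently carrying cis-regulated reporter constructs, harvested 24 h after dosing.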

[10] = ATG_M_32_CIS: Attagene CIS-FACTORIAL HepG2 Assay for M32 Transcription Factor (Internal Marker) (AID 2282949); settings: HepG2 Attagene cis-factorial M32 reporter, mRNA; actives raise or lower the signal;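 further: background control marker of the multiplexed CIS panel rather than a real target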
Procedure, shortened: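 Using DMSO as baseline, bidirectional curve fits were applied to reporter mRNA signals. These came from transiently transfected HepG2 cells exposed for 24 h, with RNA analysed by RT-PCR, FAM primer extension, HpaI digestion and CE.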

[11] = ATG_M_06_CIS: Attagene CIS-FACTORIAL HepG2 Assay for M06 Transcription Factor (Internal Marker) (AID 2282950); settings: HepG2 Attagene CIS-FACTORIAL M06 internal marker reporter; actives raise or lower the signal
Procedure, shortened: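 Internal background marker within multiplexed cis-reporter HepG2 system. Cells transiently transfected, dosed 24 h; reporter mRNA measured by RT-PCR, HpaI digestion and capillary electrophoresis. Bidirectional fit relative to DMSO.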

[12] = biological target: Paired box protein Pax-6 (Homo sapiens) (UniProt P26367); experiment: ATG_Pax6_CIS: Attagene CIS-FACTORIAL HepG2 Assay for human Paired Box 6 (PAX6) (AID 2282956); settings: HepG2 CIS-FACTORIAL PAX6 reporter transcription, RNA readout; actives raise or lower the signal
Sequence of Paired box protein Pax-6 (Homo sapiens) (P26367 whole entry, looked up): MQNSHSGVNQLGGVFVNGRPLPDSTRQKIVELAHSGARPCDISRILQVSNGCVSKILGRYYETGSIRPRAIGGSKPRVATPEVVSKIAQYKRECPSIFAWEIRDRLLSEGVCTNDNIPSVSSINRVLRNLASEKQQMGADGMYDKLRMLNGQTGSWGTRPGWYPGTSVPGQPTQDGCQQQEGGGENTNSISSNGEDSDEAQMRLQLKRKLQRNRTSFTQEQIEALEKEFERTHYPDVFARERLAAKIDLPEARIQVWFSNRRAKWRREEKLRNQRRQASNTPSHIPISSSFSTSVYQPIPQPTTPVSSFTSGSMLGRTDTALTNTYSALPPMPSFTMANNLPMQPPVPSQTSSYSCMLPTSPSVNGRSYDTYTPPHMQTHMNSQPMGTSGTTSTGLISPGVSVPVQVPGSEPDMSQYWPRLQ
Procedure, shortened: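 Values derive from bidirectional curve fitting of reporter mRNA signal relative to DMSO. HepG2 cells bearing transfected cis-regulated MRTUs were exposed for 24 h; transcripts were read by RT-PCR and capillary electrophoresis.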

[13] = ATG_Sox_CIS: Attagene CIS-FACTORIAL HepG2 Assay for human SRY-box transcription factor (SOX) (AID 2282960); settings: HepG2 Attagene cis-factorial SOX reporter, mRNA; actives raise or lower the signal
Procedure, shortened: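 HepG2, cis reporter units, 24 h exposure. Reporter mRNA: RT-PCR → FAM labelling → HpaI → CE fluorescence. Bidirectional fit vs DMSO.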

[14] = biological target: Signal transducer and activator of transcription 3 (Homo sapiens) (UniProt P40763); experiment: ATG_STAT3_CIS: Attagene CIS-FACTORIAL HepG2 Assay for human Signal Transducer and Activator of Transcription 3 (STAT3) (AID 2282963); settings: HepG2, Attagene cis-factorial STAT3 reporter transcription; actives raise or lower the signal
Sequence of Signal transducer and activator of transcription 3 (Homo sapiens) (P40763 whole entry, looked up): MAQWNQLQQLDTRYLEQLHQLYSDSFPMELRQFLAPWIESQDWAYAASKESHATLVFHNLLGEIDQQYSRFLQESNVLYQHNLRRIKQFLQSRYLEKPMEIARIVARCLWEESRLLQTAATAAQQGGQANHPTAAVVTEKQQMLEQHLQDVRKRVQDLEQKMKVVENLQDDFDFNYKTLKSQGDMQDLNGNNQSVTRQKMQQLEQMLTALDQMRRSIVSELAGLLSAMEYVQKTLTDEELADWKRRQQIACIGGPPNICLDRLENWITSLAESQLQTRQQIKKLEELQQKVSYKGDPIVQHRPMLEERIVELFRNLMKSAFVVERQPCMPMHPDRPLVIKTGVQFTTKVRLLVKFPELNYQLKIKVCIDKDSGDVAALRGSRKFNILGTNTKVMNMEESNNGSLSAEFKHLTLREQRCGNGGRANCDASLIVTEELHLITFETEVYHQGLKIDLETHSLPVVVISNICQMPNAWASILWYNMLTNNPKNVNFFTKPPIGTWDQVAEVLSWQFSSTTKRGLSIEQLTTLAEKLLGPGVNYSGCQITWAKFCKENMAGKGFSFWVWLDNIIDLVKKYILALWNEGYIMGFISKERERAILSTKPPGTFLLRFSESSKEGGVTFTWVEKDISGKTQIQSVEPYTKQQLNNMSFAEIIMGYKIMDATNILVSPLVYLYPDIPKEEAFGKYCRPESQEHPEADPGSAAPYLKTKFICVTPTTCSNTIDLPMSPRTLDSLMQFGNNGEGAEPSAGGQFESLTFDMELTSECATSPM
Procedure, shortened: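 Cis-factorial format: endogenous transcription factors in HepG2 drive transfected reporter units. After 24 h treatment, reporter RNA was reverse-transcribed, amplified, FAM-labelled and HpaI-digested before CE analysis; activity scored in both directions against DMSO.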

[15] = ATG_TCF_b_cat_CIS: Attagene CIS-FACTORIAL HepG2 Assay for human T-Cell-Factor with beta-catenin (TCF/b-cat) (AID 2282965); settings: HepG2 TCF/beta-catenin cis-reporter transcription, actives raise or lower the signal
Procedure, shortened: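 Measured: reporter mRNA in HepG2 transiently transfected with cis-promoter reporter units, 24 h after chemical addition. Fitting was bidirectional, DMSO as negative control.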

[16] = ATG_TAL_CIS: Attagene CIS-FACTORIAL HepG2 Assay for human TAL Basal Promoter (AID 2282966); settings: HepG2 Attagene cis-factorial TAL promoter reporter; actives raise or lower the signal;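 further: background control endpoint measuring basal TAL promoter reporter mRNA not a specific factor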
Procedure, shortened: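 Basal-promoter background-control endpoint from a multiplexed HepG2 reporter panel. Cells were exposed 24 h, then reporter mRNA was read by RT-PCR/CE fluorescence and fitted in both directions relative to DMSO.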

[17] = ATG_TGFb_CIS: Attagene CIS-FACTORIAL HepG2 Assay for human Transforming Growth Factor (TGF) (AID 2282967); settings: HepG2 Attagene CIS TGFb reporter, mRNA transcription; actives raise or lower the signal
Procedure, shortened: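 HepG2 cells transiently transfected with cis-promoter-driven multiple reporter units measure endogenous TF activity; reporter mRNA quantified at 24 h by RT-PCR, FAM labeling, HpaI digestion and capillary electrophoresis. Bidirectional fit vs DMSO.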

[18] = biological target: Transcriptional activator Myb (Homo sapiens) (UniProt P10242); experiment: ATG_Myb_CIS: Attagene CIS-FACTORIAL HepG2 Assay for human Myeloblastosis (Myb) Proto-Oncogene Transcription Factor (AID 2282986); settings: HepG2 Attagene CIS-FACTORIAL Myb reporter transcription; actives raise or lower the signal
Sequence of Transcriptional activator Myb (Homo sapiens) (P10242 whole entry, looked up): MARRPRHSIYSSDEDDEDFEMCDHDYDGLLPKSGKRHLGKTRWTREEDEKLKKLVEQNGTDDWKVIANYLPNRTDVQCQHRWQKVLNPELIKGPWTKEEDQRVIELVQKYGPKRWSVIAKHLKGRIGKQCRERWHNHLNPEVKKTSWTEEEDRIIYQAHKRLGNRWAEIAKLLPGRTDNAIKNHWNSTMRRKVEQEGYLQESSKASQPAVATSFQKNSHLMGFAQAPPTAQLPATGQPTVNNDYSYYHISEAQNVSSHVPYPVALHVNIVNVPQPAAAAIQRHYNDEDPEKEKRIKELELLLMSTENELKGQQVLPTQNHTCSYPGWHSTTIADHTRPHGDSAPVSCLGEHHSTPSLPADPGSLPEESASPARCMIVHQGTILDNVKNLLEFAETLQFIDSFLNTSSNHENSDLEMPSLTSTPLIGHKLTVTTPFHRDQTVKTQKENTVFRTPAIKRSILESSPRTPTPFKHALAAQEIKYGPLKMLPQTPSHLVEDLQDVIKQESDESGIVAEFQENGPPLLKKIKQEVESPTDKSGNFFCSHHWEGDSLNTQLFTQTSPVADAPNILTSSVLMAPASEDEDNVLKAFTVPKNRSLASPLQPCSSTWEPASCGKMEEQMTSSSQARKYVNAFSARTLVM
Procedure, shortened: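 After 24 h of compound dosing, total RNA from transfected HepG2 cells is reverse-transcribed and the reporter sequences amplified, labeled and separated by capillary electrophoresis. Values come from bidirectional fitting against DMSO.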

[19] = biological target: Myc proto-oncogene protein (Homo sapiens) (UniProt P01106); experiment: ATG_Myc_CIS: Attagene CIS-FACTORIAL HepG2 Assay for human Myelocytomatosis (Myc) Proto-Oncogene Transcription Factor (AID 2282990); settings: HepG2, Attagene cis-reporter transcription factor activity; actives raise or lower the signal
Sequence of Myc proto-oncogene protein (Homo sapiens) (P01106 whole entry, looked up): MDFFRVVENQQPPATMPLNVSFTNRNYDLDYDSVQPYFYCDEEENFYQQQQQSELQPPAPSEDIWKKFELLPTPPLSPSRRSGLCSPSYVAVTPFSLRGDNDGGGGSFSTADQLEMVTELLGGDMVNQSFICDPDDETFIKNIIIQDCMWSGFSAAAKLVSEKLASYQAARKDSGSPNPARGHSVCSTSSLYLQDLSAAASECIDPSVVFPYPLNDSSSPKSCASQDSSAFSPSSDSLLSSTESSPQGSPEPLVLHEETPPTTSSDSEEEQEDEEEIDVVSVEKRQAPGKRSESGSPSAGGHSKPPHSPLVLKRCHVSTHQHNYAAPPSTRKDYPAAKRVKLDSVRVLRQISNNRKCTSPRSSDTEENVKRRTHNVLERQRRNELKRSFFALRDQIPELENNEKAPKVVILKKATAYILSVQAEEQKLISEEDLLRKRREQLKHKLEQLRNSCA
Procedure, shortened: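 Cells of the HepG2 human liver line bear multiple cis-driven reporter transcription units. Reporter mRNA after 24 h exposure is reverse-transcribed, amplified, labelled and resolved by capillary electrophoresis, with gain- or loss-of-signal fitting relative to DMSO.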

[20] = ATG_Oct_MLP_CIS: Attagene CIS-FACTORIAL HepG2 Assay for human Octamer-Binding Transcription Factor (Oct) (AID 2282993); settings: HepG2 Attagene cis-factorial Oct reporter, mRNA; actives raise or lower the signal
Procedure, shortened: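 HepG2 cells transiently transfected with cis-element-driven reporter transcription units (endogenous TF activity); 24 h compound exposure. Reporter mRNA quantified by RT-PCR, 6-FAM labelling, HpaI digestion and capillary electrophoresis; bidirectional fit versus DMSO baseline.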

Measured: AC50

CC(C)(Oc1ccc(Cl)cc1)C(=O)O
inactive: all assays above

NC(=O)c1ccc([N+](=O)[O-])cc1Cl
inactive: all assays above

O=C(c1ccccc1)c1ccccc1O
active: [2] 162 µM | [14] 154 µM | [15] 129 µM | [19] 135 µM
inactive: all other assays above

Brc1ccc(Oc2ccc(Br)cc2)cc1
active: [1] 40.4 µM | [3] 56.5 µM | [17] 100 µM
inactive: all other assays above

OCCc1ccccn1
inactive: all assays above

Clc1ccc(Sc2cc(Cl)c(Cl)cc2Cl)cc1
inactive: all assays above

c1cc[c]([Bi]([c]2ccccc2)[c]2ccccc2)cc1
active: [2] 5.72 µM | [3] 58.1 µM | [17] 40.4 µM
inactive: all other assays above

CCOC(=O)CC(=O)OCC
inactive: all assays above
